Assay results published in PubChem BioAssay AID686978 (National Center for Advancing Translational Sciences (NCATS), 2013).
The whole screen tested about 420,000 compounds, of which about 64,000 (15%) were called active. Not shown: some 27% with an inconclusive outcome. The list is a sample of the results. A number with no mark means an inactive call. Calls follow the shape of the dose curve; as a rule, active = well fitted inhibition curve with a large enough effect; inconclusive = small, poorly fitted or top-dose-only effect; inactive = flat fitted curve, though single readings scatter.

Experiment: qHTS for Inhibitors of human tyrosyl-DNA phosphodiesterase 1 (TDP1): qHTS in cells in absence of CPT; also: nearly all actives have a fitted effect of over 55% in size
Conditions: DT40 Tdp1-/- hTDP1 cells, no CPT, ATP luminescence, 48 h; activity change, negative = growth inhibition: at 46.2 µM (top of the series)
Outline: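 No-CPT arm: Tdp1-/-;hTDP1 DT40 cells (400/well) plus compounds, incubated ≥48 hr at 37 °C. Readout CellTiter-Glo luminescence.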
% is scaled to controls: 0 for no effect and ±100 for the full control effect; potency is read from the fitted curve at half-maximal effect.

| Structure (SMILES) | activity change, negative = growth inhibition [%] | Potency |
| --- | --- | --- |
| CC(Oc1cccc(Cl)c1)C(=O)NC1CC(C)(C)NC(C)(C)C1 (stereo not drawn) | -0.549 | – |
| COc1ccc(-c2c(C#N)cnc(C)c2C)c(O)c1OC | -27.4 | – |
| C/C(=N\NC(=O)c1ccc2ccccc2c1)c1cccnc1 | 5.16 | – |
| Cn1nnnc1SCC(=O)N1CCN(Cc2ccccc2)CC1 | -18.7 | – |
| COC(=O)[C@@H]1C[C@@]2(O)[C@H](O)[C@H](O)[C@H](O)C[C@H]2N1Cc1ccc(C(C)(C)C)cc1 | 4.36 | – |
| O=C(O)c1cnn2c(C(F)(F)F)cc(-c3ccccc3)nc12 | -14.2 | – |
| CCc1c(Nc2ccccc2C)nc(N)[nH]c1=O | -8.5 | – |
| COCCN1CCN(C(=O)c2sc3ncnc(NCC4CCCO4)c3c2C)CC1 (stereo not drawn) | -15.6 | – |
| Cc1cc(C(=O)Nc2nnc(C3CC3)s2)c(C)s1 | 14.9 | – |
| Cc1ccccc1NC(=O)CSc1ccc2nnc(-c3ccccn3)n2n1 | -11.4 | – |
| COc1ccc(NC(=S)NCCNC(C)=O)cc1 | -9.69 | – |
| COc1ccc(NC(=S)N2N=CCC2c2ccccc2)cc1 (stereo not drawn) | 6.67 | – |
| CS(=O)(=O)N(Cc1ccccc1Cl)c1ccc(C(=O)NCc2cccnc2)cc1 | – | 14.6 µM (active) |
| C#CCN(N(C)c1ncc(C(F)(F)F)cc1Cl)S(=O)(=O)c1ccc2ccccc2c1 | -19.9 | – |
| Cc1nc(C)c(-c2csc(NCCc3ccccc3)n2)s1 | – | 13 µM (active) |
| Nc1ccc(C(=O)OCC(=O)NC2CCCc3ccccc32)cc1[N+](=O)[O-] (stereo not drawn) | – | inactive |
| O=C(Nc1ccccc1)c1ccccc1OCc1ccccc1 | -23.2 | – |
| CC1CC1C(=O)OCC(=O)c1c(N)n(C)c(=O)n(C)c1=O (stereo not drawn) | 8.67 | – |
| CC(=O)c1c(N2CCOCC2)nc(=S)n(-c2cc(C)ccc2C)c1C | -13.9 | – |
| COc1ccc(OC)c(S(=O)(=O)Nc2c(C)nn(C)c2C)c1 | 18.5 | – |
| Cc1cccc(C(=O)N2CCc3c([nH]c4ccccc34)C2CC(C)C)n1 (stereo not drawn) | -16.7 | – |
| COc1cc(OC)cc(C(=O)NCCCn2ccnc2)c1 | 12.1 | – |
| C=CC(COCc1ccccc1)N(Cc1ccccc1)S(=O)(=O)c1ccccc1Br (stereo not drawn) | – | 16.4 µM (active) |
| CCN(CC)CCNC(=O)Cn1cnc2sc(C)c(S(=O)(=O)N3CCOCC3)c2c1=O | -4.5 | – |
| Cc1ccc(OC(=O)c2ccccc2C(=O)OCC(F)(F)C(F)F)cc1 | -4.89 | – |
| CCc1cc2c(NC3CCCC3)ncnc2s1 | – | 4.61 µM (active) |
| CSc1cccc(NC(=S)N(Cc2ccccc2)Cc2ccccn2)c1 | – | 20.6 µM (active) |

| Structure (SMILES) | activity change, negative = growth inhibition [%] | Potency |
| --- | --- | --- |
| Cc1cc(=O)oc2c1ccc1ccccc12 | 10.2 | – |
| COc1ccc(N=C(C)c2sc3ccccc3c2O)cc1 | 0.494 | – |
| Oc1ccc2c(c1)OCC1c3cc4c(cc3OC21)OCO4 (stereo not drawn) | 1.62 | – |
| COc1ccc(CN(C(=O)CSc2nnc(-c3ccc(OC)c(OC)c3)o2)c2ccc(F)cc2)cc1 | – | 23.1 µM (active) |
| COc1cccc(CNC(=O)C2CCN(S(=O)(=O)c3cccc4cccnc34)CC2)c1 | -14.2 | – |
| CC(=O)NC1CC2CCCC(C1)N2CC(=O)Nc1ccccc1 (stereo not drawn) | 2.41 | – |
| COc1ccc(N(CC(=O)NC(C)(C)C)C(=O)c2ccco2)cc1 | -10.6 | – |
| O=C(CO/N=C/c1ccccc1OC(F)F)NC1CCCC1 | -17.2 | – |
| Cc1coc2cc3oc(=O)c(CCC(=O)O)c(C)c3cc12 | -14.3 | – |
| Cc1nn(Cc2ccc(F)cc2)c(C)c1NC(=O)c1cccnc1Cl | 0.0616 | – |
| CCC1(C(=O)c2ccccc2)C(c2cccc([N+](=O)[O-])c2)C1(C(=O)OC)C(=O)OC (stereo not drawn) | – | 13 µM (active) |
| C=CCn1c(-c2ccc(Cl)cc2)ccc(C#N)c1=O | -34.7 | – |
| CCC(c1nnnn1Cc1ccco1)N(CCc1ccccc1)Cc1cc2cccc(C)c2[nH]c1=O (stereo not drawn) | – | 29.1 µM (active) |
| CCNC(=S)NCC | 15.3 | – |
| CCOC(=O)N1CCN(Cc2nc3cc(NC(C)=O)ccc3n2C)CC1 | 0.858 | – |
| O=C(CN1CCCSc2ccccc21)N1CCN(S(=O)(=O)c2cccc(F)c2)CC1 | – | 7.31 µM (active) |
| Cc1cc(C(=O)N/N=C/c2ccccc2[N+](=O)[O-])c(C)o1 | -20.6 | – |
| COc1ccc([N+](=O)[O-])cc1N(CC(O)CN(CC(C)C)CC(C)C)S(=O)(=O)c1ccc(C)cc1 (stereo not drawn) | – | 23.1 µM (active) |
| COC(=O)c1ccc2c(=O)n(CCN3CCOCC3)c(SCC(=O)Nc3cccc(OC)c3)nc2c1 | 0.614 | – |
| Cc1ccn2cc(C(=O)NC3CCN(Cc4ccccc4)CC3)nc2c1 | -12.8 | – |
| Cc1cc2oc(=O)cc(-c3ccccc3)c2c(C)c1-c1ccc(OC(F)(F)F)cc1 | – | 20.6 µM (active) |
| CC1CN(c2cc(=O)n(Cc3ccc(F)cc3)c(=O)[nH]2)CC(C)O1 (stereo not drawn) | -0.502 | – |
| O=C(CSc1ccccc1F)NC1CCS(=O)(=O)C1 (stereo not drawn) | 4.81 | – |
| O=S(=O)(c1ccc(NC(=S)NN=C(C2CC2)C2CC2)cc1)N1CCOCC1 | -8.48 | – |
| COc1cccc(/C=C2\SC(=S)N(CCCC(=O)N3CCOCC3)C2=O)c1 | – | 18.4 µM (active) |
| CC(=O)Nc1ccc(NC(=O)[C@@H](NC(=O)c2cccc(C)c2)C(C)C)cc1 | 6.18 | – |
